# HT1080 IDH1KD tx: kills HT-1080 cells with IDH1 knockdown | Potency, µM (top dose mostly 46.1 µM), for the others: top-dose activity, negative = toxicity, usual class: cytotoxic | 2% of 360,000 active | HT-1080 IDH1 knockdown viability, ATP luminescence, 48 h;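 note: potency is the fitted concentration of half-maximal effect; 0% = DMSO wells and -100% = cell-free medium wells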
#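 % activity derives from luminescence (CellTiter-Glo), normalised to DMSO and no-cell wells. HT-1080-IDH1KD cells, 750/well, had 48 h compound exposure at 37 °C.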
# HT1080-NT tox: kills 2HG-producing HT-1080-NT fibrosarcoma cells; HT-1080-NT fibrosarcoma viability, CellTiter-Glo ATP luminescence, 48 h; Potency, µM (highest dose often 46.1 µM), for the others: top-dose activity, negative = less viability, actives largely listed as cytotoxic; 1.6% of 360,000 active;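 note: NT is the 2HG producing partner of a matched IDH1 knockdown line; potency is the fitted concentration of half-maximal effect; 0% = DMSO-treated cells and -100% = media-only wells without cells; nearly all actives have a fitted effect of over 55% in size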
#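 Toxicity toward the 2HG-producing NT line was scored as %Activity, normalised to DMSO and no-cell wells, from CellTiter-Glo luminescence after 48 hours' treatment.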
# IL-1B inflam inh: inflammasome signaling inhibition, IL-1 beta readout | THP-1 LPS/ATP IL-1B secretion, AlphaLISA, 16 h; hits give low values | activity change, % at 57.5 µM | 4.7% of 360,000 active | AID 743279; in the data active = activity change below about -50%; inconclusive = mostly about -30% to -49%
#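 Secreted IL-1B measured by AlphaLISA bead assay after 16 h compound exposure of THP-1 cells; compounds (final up to 57.5 uM) added 1 h before LPS (250 ng/mL) and ATP (1.25 mM) stimulation; lower signal means less secretion.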
# TDP1 cell noCPT: qHTS for Inhibitors of human tyrosyl-DNA phosphodiesterase 1 (TDP1): qHTS in cells in absence of CPT | DT40 Tdp1-/- hTDP1 cells, no CPT, ATP luminescence, 48 h | Potency, µM (titrated, usually from 46.2 µM), inactives show top-dose activity change, negative = growth inhibition, most hits filed as inhibitors | 15% of 420,000 active | AID 686978, 2013; note: potency is the fitted concentration of half-maximal effect; nearly all actives have a fitted effect of over 55% in size
#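 Growth kinetics read by CellTiter-Glo luminescence after ≥48 hr at 37 °C. Cells: DT40 Tdp1-/- stably carrying human TDP1, 400 per well, compound exposure in the absence of CPT (DMSO vehicle).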
# TDP1 cell CPT: growth inhibition of DT40 Tdp1-/-;hTDP1 cells with camptothecin (screen for TDP1 inhibitors); chicken DT40 Tdp1-/-;hTDP1 cells + 20 nM CPT, ATP luminescence, 48 h; Potency, µM (doses to about 46.2 µM), without a hit: at the highest dose activity change, negative = growth inhibition, most hits filed as inhibitors; 12% of 420,000 active; AID 686979; note: potency is the fitted concentration of half-maximal effect; nearly all actives have a fitted effect of over 55% in size
#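 Chicken DT40 Tdp1-/- cells stably complemented with human TDP1 were seeded at 400 cells/well in medium containing 20 nM camptothecin, exposed to pin-transferred compounds, and grown at 37 °C for at least 48 hr. Viability was read as ATP luminescence.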
# An asterisk follows results filed as active; ? = inconclusive; . = no result shown; [ ] = dose if it differs, or a comment. Shown are actives, neighbours in structure and some others; about 19% of the full set was active somewhere. Unless noted, calls come from the whole dose curve; as a rule, active = well fitted curve in the direction sought with a large enough effect; inconclusive = small, poorly fitted or top-dose-only effect, or another doubt; inactive = no such curve, though single readings can be large; an effect the other way counts as inactive or inconclusive. Unless noted, % is set by controls: 0 for no effect and ±100 for the full control effect.
SMILES,HT1080 IDH1KD tx,HT1080-NT tox,IL-1B inflam inh,TDP1 cell noCPT,TDP1 cell CPT
CCOC(=O)/C(C#N)=C\c1ccc(N2CCN(C/C=C/c3ccccc3)CC2)cc1,-13%,-8%,6,21µM*,?
CC(=O)N1CCN(CC(=O)Nc2sccc2C#N)CC1,20%,18%,42,-5%,-16%
COc1cc(C(=O)NCCOc2cc(C)ccc2C(C)C)cc(OC)c1OC,?,?,-63*,12µM*,?
CN(CC1CCOCC1)C(=O)CC1C(=O)NCCN1Cc1ccc(F)c(F)c1 (stereo not drawn),-4%,1%,9,-6%,-22%
Cc1cc(=O)n(CC(=O)Nc2ccc(Cl)c(Cl)c2)c(-n2nc(C)cc2C)n1,.,.,.,16µM*,?
CC(=O)c1c(C)[nH]c(C(=O)COC(=O)CCCOc2ccccc2)c1C,-3%,-3%,8,-3%,5%
CCc1nc2ccc(C(=O)Nc3cc(-c4ccccc4)ccc3OC)cn2c1N(C)CCC(C)C,?,?,?,21µM*,18µM*
O=C(c1ccccc1Cc1ccccc1)N1CCN(S(=O)(=O)c2ccccc2Br)CC1,2%,3%,-61*,?,?
CNC(=O)c1c(NC(=O)C2=COCCO2)sc2c1CCN(C(=O)OC)C2,0%,-2%,-6,-8%,-4%
CCOc1ccc(NC(=O)CCS(=O)(=O)c2cc3c4c(c2)CCN4C(=O)CC3)cc1,.,.,.,-6%,-1%
O=C(CN1CCOCC1)NCC12CC3CC(CC(C3)C1)C2,2%,0%,-13,-11%,-8%
CN(Cc1ccccc1)C(=O)c1ccc(CSc2nc3cccnc3n2Cc2ccccc2)cc1,.,.,.,?,12µM*
Cc1ccc(Oc2c(C(F)(F)F)oc3c(CN4CCCCC4C)c(O)ccc3c2=O)cc1 (stereo not drawn),.,.,.,26µM*,?
O=C(c1ccc([N+](=O)[O-])cc1Cl)N1CCN(c2ccccn2)CC1,-2%,-2%,30,?,-21%
CCc1c(C)nc2ncnn2c1N1CCC(C(=O)Nc2ccc(C)cc2)CC1,?,?,-8,15µM*,21µM*
COc1ccc2[nH]c(=O)c(CN(CC3CCCO3)C(=O)Nc3ccccc3OC)cc2c1 (stereo not drawn),?,?,-62*,10µM*,13µM*
O=S(=O)(c1ccc(Cl)cc1)c1nc(-c2ccccc2F)oc1NCc1ccccc1,.,.,.,18µM*,?
Cc1ccc(Nc2nc(Cl)nc(N(C)C#N)n2)cc1,?,?,-114*,23µM*,?
CN(Cc1cccs1)c1ncnc2sccc12,-18%,-23%,-21,16µM*,?
CCC(Sc1nc2ncccc2[nH]1)C(=O)N1CCOCC1 (stereo not drawn),5%,-2%,-9,12%,5%
c1ccc(CCNc2ccccn2)nc1,0%,1%,14,2%,0%
COc1ccc(OC)c(NC(=O)CSC2=Nc3ccccc3C3=NC(CCC(=O)NC4CCCCC4)C(=O)N23)c1 (stereo not drawn),.,.,.,-27%,0%
Cc1cccc(N2CCN(C(=O)c3c(C)nn(Cc4ccccc4Cl)c3C)CC2)c1C,?,?,?,10µM*,9.2µM*
Cc1ccc(NC(=O)CC2Nc3ccccc3NC2=O)cc1Cl (stereo not drawn),21µM*,21µM*,-2,?,?
O=C(Nc1ccccn1)C(=O)Nc1ccccn1,1%,-5%,4,-13%,-4%
SMILES,HT1080 IDH1KD tx,HT1080-NT tox,IL-1B inflam inh,TDP1 cell noCPT,TDP1 cell CPT
COC(=O)CN(C#N)c1nc(NCc2ccccc2)nc(OC)n1,3%,4%,-67*,?,?
CCOc1ccc(-c2cccc(NC(=O)c3cccs3)c2)nn1,-19%,-2%,-8,?,?
CCC(C)N(C(=O)COC(=O)c1ccc(=O)n(Cc2ccccc2)n1)C1CCS(=O)(=O)C1 (stereo not drawn),18%,7%,7,1%,0%
COc1ccc(NC(=O)CCCCC(=O)Nc2ccc(OC)cc2OC)c(OC)c1,-4%,-5%,25,-11%,-9%
COCCNc1nc(Nc2ccc(C)cc2C)c2sc(-c3ccccc3)cc2n1,?,?,-25,18µM*,26µM*
Cc1ccc(Nc2c([N+](=O)[O-])c(=O)oc3ccccc23)cc1,?,?,.,12µM*,?
CC1Cc2cc(S(=O)(=O)CCC(=O)Nc3ccc(F)cc3Cl)ccc2N1C(=O)C1CC1 (stereo not drawn),.,.,.,13µM*,23µM*
CCCCn1c(N)c(N(CC(C)C)C(=O)c2cc3ccccc3cc2OC)c(=O)[nH]c1=O,0%,7%,-6,-10%,-3%
Cc1cccc2c1N(CCCOc1ccccc1)C(=O)C2=O,0%,1%,-6,16µM*,9.2µM*
O=C(c1nc(-c2ccc(Cl)cc2)n2c1CCCCC2)N1CCN(c2ccccc2)CC1,.,.,.,21µM*,?
COc1ccccc1CNC(=O)C1CCN(S(=O)(=O)Cc2ccccc2)CC1,.,.,.,0%,-12%
COc1ccccc1NC(=O)c1sc2nc(-c3ccco3)ccc2c1N,-23%,-19%,1,?,-16%
CCOC(=O)c1c(C)n(C)c2ccc(OCC(N)=O)cc12,5%,16%,-14,?,-18%
FC(F)(F)c1ccnc(Sc2n[nH]c(C(F)(F)F)n2)c1,-8%,-5%,44,?,-26%
COc1ccccc1NS(=O)(=O)c1cccc(C(=O)NCC(c2ccco2)N2CCCCC2)c1 (stereo not drawn),-6%,1%,-7,?,?
O=C(CNS(=O)(=O)c1ccccc1F)NNC(=O)c1ccc(Br)cc1,-2%,-16%,-2,-4%,?
CCOC(=O)C1(Cc2cccc(F)c2)CCN(Cc2ccc(COC)o2)CC1,13%,0%,0,21µM*,23µM*
CCN1C(=O)[C@H]2[C@@H](c3ccc(OC)cc3)N[C@]3(CCCN(CC4CCCCC4)C3=O)[C@H]2C1=O,-8%,5%,20,-11%,18%
CC(C)Cc1cc(C(=O)NCC2Cc3cc(F)cc(-c4ccccn4)c3O2)no1 (stereo not drawn),.,.,.,-5%,11%[9.04 µM]

# Assay outcomes (PubChem BioAssay)
